29 compounds from PubChem BioAssay AID1048 (The Scripps Research Institute Molecular Screening Center, 2008) can be followed below.

Among all 99,000 compounds or so, about 390 (0.39%) were called active. For the sample, actives were picked, then their nearest neighbours and some compounds at random. Unmarked numbers belong to inactive results. Rule as the data show it: active = TR-FRET ratio above about 2000; inactive = the rest.

A short description of this test: signal artefacts in PPARgamma/SRC-3 readout – biochemical, TR-FRET ratio, artefact control for PPARgamma SRC-3 recruitment agonists (AID 1048). The following applies: TR-FRET artefact counter-screen, PPARgamma/SRC-3 format; at 8 µM; active compounds read high.
As for `CC1Cc2ccccc2N1C(=O)CSc1nnc(-c2ccc(S(=O)(=O)N3CCCC3)cc2)n1C` (centres undefined), the TR-FRET ratio was 1610.

`Cc1[nH]nc(SCC(=O)NCC(C)C)c1[N+](=O)[O-]`: the TR-FRET ratio was 1720.

Take `COc1ccc(NS(=O)(=O)c2cc(NC(=O)C3CCCCC3)ccc2N2CCOCC2)cc1`: the TR-FRET ratio is 1510.

On to `Cc1c(Cl)c([N+](=O)[O-])nn1CC(=O)NCC1CCCO1` (centres undefined), for which the TR-FRET ratio was 1690.

For the compound `CCC(=O)Nc1sc(C(=O)Nc2ccccc2)c(C)c1C(=O)OC`, the TR-FRET ratio is 1430.

For `Cc1ccc(S(=O)(=O)NCCC(=O)Nc2ccc(C)c(Cl)c2)cc1C`, the TR-FRET ratio was 1640.

Take `C/C(=N\Nc1ncc(Cl)cc1Cl)c1cccs1`: the TR-FRET ratio was 1400.

With `CC(=O)Nc1ccccc1OC(C)C(=O)N1CCC(C)CC1` (centres undefined), the TR-FRET ratio was 1390.

Take `COc1ccc(C(=O)NNc2cc(C)nc(NNC(=O)c3ccc(OC)cc3)n2)cc1`: the TR-FRET ratio was 1420.

In the case of `O=C(NCCCN1CCOCC1)c1ccc(N2CCCC2)c([N+](=O)[O-])c1`, the TR-FRET ratio was 1590.

In the case of `COc1ccc(C2CC(c3cccs3)=NN2C(=O)COC(=O)c2cc3ccccc3cc2O)cc1OC` (centres undefined), the TR-FRET ratio was 1600.

As to `Cc1ccc2nsnc2c1NC(=O)c1ccccc1[N+](=O)[O-]`, the TR-FRET ratio is 1630.

As to `CC1=CC=CN2C1=NC(=O)CC2(C)C(=O)N(CC(=O)NC1CCCC1)c1ccccc1C` (centres undefined), the TR-FRET ratio is 1450.

`O=C(Cc1ccccc1)NNC(=O)C1CCN(c2ncccn2)CC1`: the TR-FRET ratio is 1500.

As for `CCc1cccc(CC)c1NC(=O)COc1ccccc1C(=O)c1cc(C#N)c(=O)n(C2CCCCC2)c1`, the TR-FRET ratio was 1810.

With `O=C(CSc1cccc[n+]1[O-])NCCCc1ccccc1`, the TR-FRET ratio was 1360.

As for `COc1cc(COCC(O)CN2CCN(Cc3ccc4c(c3)OCO4)CC2)cc(OC)c1OC` (centres undefined), the TR-FRET ratio is 1800.

`Cc1cccc(Nc2nc3c(S(=O)(=O)c4ccccc4)nnn3c3ccccc23)c1C`: the TR-FRET ratio was 1540.

Take `CCN(CC(=O)NCCc1ccccc1)S(=O)(=O)c1ccc(C)cc1`: the TR-FRET ratio was 1520.

Turning to `O=C(NCc1ccccn1)c1cc(Br)ccc1Cl`, the TR-FRET ratio is 1620.

Turning to `O=C(O)c1ccc2c3c(cccc13)C(=O)N(OS(=O)(=O)c1ccccc1)C2=O`, the TR-FRET ratio was 1490.

Turning to `CN(CCc1cnn(C)c1)Cc1cn(C)nc1-c1ccccc1F`, the TR-FRET ratio was 1360.

Consider `O=C(Nc1ccccc1C(=O)N1CCOCC1)c1ccc(Cl)cc1`, for which the TR-FRET ratio was 1680.

Take `COc1cccc(CC2(CO)CCCN(Cc3nc(-c4cccs4)oc3C)C2)c1` (centres undefined): the TR-FRET ratio was 1600.

For `CN(C)c1nc(-c2cccnc2)nc(-c2ccc(Cl)cc2)c1C#N`, the TR-FRET ratio was 1720.

As for `O=C(Nc1c2c(nc3ccccc13)CCCC2)c1ccccc1Br`, the TR-FRET ratio was 1760.

Regarding `Cc1cccc2nc(CSc3nc4[nH]ncc4c(=O)n3-c3cccc(Cl)c3)cc(=O)n12`, the TR-FRET ratio is 1540.

Take `CCCCOc1ccc(N(CC(=O)NC(C)C)C(=O)CCC(=O)Nc2ccccn2)cc1`: the TR-FRET ratio is 1760.

In the case of `CCCN(CC(=O)Nc1ccc(C(N)=O)cc1)CC(=O)Nc1ccccc1C`, the TR-FRET ratio is 1400.
